About 8,800 targets were measured; listed, in parts, are those with a hit and a random draw of the rest. About 0.5% of all pairs of compound and target were hits. Values without a mark were called inactive.
compound: NCC(=O)Nc1ccc(-n2nc(C(F)(F)F)cc2-c2ccc3c(ccc4ccccc43)c2)cc1; experiment: log2 fold change, soluble protein after heating vs DMSO (PISA); higher = thermal stabilisation; K562 lysate, 10 uM; active = over 0.2 and 3.5 SD of the protein, either way, in both replicates (recomputed)
In short: (§1)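 To prepare the extract, K562 pellets were dounce-homogenised in PBS pH 7.4 with 1 mM MgCl2, giving crude material at 1 mg/mL protein. This was treated with 10 μM compound for 30 min, then heated in aliquots for 3 min over 48°C-58°C before pooling and addition of NP-40 to 0.5% at 4°C. Centrifugation at 21,000xg for 90 min left soluble protein in the supernatant, which TMTpro 16plex LC-MS/MS quantified with equalised channel sums. Results are log-two fold changes in thermal stability compared with solvent controls, from duplicates.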

Sequence of UniProt Q01432 (Q01432 whole entry, looked up): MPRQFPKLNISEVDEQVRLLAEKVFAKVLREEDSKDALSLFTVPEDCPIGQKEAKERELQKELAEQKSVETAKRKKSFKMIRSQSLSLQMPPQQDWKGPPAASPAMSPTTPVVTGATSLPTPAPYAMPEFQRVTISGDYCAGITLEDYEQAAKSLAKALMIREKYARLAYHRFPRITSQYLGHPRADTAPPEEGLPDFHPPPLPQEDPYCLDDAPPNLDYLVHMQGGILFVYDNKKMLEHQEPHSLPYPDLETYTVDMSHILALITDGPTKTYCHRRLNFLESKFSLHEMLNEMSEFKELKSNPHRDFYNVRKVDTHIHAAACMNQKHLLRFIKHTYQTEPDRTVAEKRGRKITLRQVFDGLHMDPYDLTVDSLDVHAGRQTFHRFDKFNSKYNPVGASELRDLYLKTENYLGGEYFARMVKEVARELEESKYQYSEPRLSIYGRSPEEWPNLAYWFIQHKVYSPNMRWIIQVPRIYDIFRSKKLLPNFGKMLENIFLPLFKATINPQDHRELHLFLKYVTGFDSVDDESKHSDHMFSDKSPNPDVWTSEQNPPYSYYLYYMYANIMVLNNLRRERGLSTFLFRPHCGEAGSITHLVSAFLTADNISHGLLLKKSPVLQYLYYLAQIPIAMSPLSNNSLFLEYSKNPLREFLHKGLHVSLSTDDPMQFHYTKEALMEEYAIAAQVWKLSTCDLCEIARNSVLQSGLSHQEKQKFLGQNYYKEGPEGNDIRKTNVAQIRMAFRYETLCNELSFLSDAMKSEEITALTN
Sequence of UniProt Q9Y303 (Q9Y303 whole entry, looked up): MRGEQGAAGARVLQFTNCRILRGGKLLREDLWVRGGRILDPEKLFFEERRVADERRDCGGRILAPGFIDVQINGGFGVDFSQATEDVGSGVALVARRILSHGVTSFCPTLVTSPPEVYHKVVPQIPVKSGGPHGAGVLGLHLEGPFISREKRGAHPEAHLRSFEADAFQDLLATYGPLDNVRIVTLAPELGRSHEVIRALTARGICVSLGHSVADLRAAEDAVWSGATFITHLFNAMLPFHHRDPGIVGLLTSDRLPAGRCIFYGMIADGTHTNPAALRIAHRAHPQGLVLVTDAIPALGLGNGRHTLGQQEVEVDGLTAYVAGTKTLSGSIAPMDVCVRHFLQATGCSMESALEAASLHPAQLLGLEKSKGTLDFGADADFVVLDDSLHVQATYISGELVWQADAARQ
Sequence of UniProt Q9UPW5 (Q9UPW5 whole entry, looked up): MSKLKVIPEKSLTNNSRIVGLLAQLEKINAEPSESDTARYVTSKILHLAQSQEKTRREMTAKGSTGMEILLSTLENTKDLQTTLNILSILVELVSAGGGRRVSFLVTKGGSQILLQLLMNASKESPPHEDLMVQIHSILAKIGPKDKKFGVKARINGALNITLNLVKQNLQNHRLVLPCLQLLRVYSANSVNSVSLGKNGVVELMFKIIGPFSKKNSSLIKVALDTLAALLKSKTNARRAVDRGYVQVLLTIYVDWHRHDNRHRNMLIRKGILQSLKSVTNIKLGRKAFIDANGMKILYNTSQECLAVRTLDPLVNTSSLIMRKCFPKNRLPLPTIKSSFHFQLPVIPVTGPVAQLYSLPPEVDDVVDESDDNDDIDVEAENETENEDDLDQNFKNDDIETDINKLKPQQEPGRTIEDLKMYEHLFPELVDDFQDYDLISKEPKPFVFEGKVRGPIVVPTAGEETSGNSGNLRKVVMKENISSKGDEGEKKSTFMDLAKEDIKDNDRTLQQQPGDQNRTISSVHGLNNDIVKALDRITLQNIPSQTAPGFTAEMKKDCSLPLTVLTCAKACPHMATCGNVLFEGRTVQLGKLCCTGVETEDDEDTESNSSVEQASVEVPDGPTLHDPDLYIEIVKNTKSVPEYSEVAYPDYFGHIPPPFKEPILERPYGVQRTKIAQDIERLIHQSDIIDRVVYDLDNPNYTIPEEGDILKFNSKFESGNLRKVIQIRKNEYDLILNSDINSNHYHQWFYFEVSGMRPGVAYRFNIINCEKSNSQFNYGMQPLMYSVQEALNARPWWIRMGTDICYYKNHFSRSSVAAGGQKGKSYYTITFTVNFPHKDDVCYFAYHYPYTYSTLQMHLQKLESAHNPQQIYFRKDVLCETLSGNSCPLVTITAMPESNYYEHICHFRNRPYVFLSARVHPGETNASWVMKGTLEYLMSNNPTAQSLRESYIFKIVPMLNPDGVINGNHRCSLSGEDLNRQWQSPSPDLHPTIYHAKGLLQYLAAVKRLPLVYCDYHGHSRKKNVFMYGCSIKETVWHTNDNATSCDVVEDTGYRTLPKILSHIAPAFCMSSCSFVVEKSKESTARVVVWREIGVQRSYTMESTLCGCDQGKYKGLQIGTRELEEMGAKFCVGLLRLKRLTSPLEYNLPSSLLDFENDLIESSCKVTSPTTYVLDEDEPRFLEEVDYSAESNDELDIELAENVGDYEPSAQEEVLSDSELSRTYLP
Sequence of UniProt P16219 (P16219 whole entry, looked up): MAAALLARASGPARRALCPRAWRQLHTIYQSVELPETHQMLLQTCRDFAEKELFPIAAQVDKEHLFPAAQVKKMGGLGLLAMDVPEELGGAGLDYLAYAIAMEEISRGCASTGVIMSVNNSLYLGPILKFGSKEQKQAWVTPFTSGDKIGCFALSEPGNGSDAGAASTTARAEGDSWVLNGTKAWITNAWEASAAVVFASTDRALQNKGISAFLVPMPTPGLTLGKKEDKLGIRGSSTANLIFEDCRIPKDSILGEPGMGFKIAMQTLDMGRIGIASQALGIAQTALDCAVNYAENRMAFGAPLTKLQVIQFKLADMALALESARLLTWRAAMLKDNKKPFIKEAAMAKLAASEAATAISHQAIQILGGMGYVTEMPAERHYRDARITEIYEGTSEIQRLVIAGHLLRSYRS
Sequence of UniProt P51649 (P51649 whole entry, looked up): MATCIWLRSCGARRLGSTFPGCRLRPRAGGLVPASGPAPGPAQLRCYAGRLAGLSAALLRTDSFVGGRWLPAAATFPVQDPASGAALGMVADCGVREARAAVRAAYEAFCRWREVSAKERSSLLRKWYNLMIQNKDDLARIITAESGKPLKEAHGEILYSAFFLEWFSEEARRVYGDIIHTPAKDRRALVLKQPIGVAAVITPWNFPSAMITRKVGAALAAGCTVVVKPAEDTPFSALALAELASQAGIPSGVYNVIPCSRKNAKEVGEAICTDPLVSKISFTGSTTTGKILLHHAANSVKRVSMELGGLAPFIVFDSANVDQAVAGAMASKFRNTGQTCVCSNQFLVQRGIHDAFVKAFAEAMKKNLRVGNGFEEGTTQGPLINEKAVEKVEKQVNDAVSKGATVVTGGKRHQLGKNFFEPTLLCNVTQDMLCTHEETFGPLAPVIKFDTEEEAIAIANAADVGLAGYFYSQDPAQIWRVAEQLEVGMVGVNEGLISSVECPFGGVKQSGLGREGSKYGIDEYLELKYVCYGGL
Sequence of UniProt O95870 (O95870 whole entry, looked up): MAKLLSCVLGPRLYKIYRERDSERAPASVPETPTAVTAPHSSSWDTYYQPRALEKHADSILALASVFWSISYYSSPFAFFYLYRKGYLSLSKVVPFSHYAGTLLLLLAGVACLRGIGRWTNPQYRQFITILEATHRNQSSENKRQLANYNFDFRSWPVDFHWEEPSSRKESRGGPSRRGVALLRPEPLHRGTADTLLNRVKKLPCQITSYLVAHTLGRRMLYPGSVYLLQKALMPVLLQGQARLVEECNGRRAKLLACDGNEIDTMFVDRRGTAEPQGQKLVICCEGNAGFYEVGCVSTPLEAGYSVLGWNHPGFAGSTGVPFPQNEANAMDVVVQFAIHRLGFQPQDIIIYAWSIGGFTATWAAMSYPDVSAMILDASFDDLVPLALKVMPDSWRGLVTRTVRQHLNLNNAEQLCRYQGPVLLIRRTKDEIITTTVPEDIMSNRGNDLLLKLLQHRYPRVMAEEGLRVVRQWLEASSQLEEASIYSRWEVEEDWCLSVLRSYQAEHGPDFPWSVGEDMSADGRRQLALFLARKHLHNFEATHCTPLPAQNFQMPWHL
Sequence of UniProt P00519 (P00519 whole entry, looked up): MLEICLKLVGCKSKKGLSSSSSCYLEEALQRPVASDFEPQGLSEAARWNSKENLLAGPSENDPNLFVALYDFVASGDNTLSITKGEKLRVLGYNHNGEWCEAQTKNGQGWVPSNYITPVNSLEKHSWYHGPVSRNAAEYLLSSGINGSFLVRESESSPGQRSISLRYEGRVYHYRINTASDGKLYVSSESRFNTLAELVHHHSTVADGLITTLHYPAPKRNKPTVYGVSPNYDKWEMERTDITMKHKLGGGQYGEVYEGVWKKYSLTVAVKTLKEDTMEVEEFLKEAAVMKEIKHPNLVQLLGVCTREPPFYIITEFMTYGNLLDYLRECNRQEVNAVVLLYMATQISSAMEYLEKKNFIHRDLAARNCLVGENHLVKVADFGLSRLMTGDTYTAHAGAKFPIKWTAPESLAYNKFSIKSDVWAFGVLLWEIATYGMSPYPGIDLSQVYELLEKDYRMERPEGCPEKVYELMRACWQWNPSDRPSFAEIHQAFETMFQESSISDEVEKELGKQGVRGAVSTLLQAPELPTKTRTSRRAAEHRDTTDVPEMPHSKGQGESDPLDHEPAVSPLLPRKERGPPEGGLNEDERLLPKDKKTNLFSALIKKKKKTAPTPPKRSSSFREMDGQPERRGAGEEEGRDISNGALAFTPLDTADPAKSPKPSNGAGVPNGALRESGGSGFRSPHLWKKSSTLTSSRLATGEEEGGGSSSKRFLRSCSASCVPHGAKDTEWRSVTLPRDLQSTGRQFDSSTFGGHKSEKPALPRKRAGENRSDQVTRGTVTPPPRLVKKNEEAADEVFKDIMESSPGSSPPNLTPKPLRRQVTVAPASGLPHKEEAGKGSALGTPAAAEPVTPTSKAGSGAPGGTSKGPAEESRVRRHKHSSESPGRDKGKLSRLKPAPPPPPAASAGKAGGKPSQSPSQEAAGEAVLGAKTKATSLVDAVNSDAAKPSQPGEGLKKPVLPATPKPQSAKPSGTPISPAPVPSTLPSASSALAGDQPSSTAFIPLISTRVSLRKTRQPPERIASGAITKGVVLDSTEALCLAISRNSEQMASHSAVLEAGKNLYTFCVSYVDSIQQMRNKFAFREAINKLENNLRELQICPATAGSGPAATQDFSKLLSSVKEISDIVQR

Row | Target | log2 fold change
1 | AIMP1 isoform 2 (UniProt Q12904) | -0.01
2 | AMDHD2 isoform 3 (UniProt Q9Y303) | 0.038
3 | ANXA11 (UniProt P50995) | -0.003
4 | ALDH5A1 isoform 2 (UniProt P51649) | -0.02
5 | ABHD11 (UniProt Q8NFV4) | -0.001
6 | AKAP11 (UniProt Q9UKA4) | -0.066
7 | ANP32A (UniProt P39687) | -0.005
8 | APAF1 (UniProt O14727) | 0.021
9 | AKR1B1 (UniProt P15121) | -0.018
10 | ANXA1 (UniProt P04083) | -0.013
11 | ANXA5 (UniProt P08758) | -0.008
12 | ALDH18A1 (UniProt P54886) | 0.023
13 | ABHD17B (UniProt Q5VST6) | 0.096
14 | ARHGAP6 (UniProt O43182) | 0.058
15 | ARHGEF1 (UniProt M0QZR4) | 0.019
16 | AFF1 isoform 2 (UniProt P51825) | 0.019
17 | AGPAT1 (UniProt Q99943) | -0.027
18 | ANKRD52 (UniProt Q8NB46) | -0.043

Row | Target | log2 fold change
19 | ACBD6 (UniProt Q9BR61) | -0.009
20 | ASPH (UniProt Q12797) | 0
21 | AKR1C2 (UniProt P52895) | -0.008
22 | AK2 (UniProt P54819) | 0.024
23 | ACTBL2 (UniProt Q562R1) | -0.116
24 | ABCF3 (UniProt Q9NUQ8) | 0.026
25 | ABL2 (UniProt P42684) | -0.093
26 | ABL1 isoform 2 (UniProt P00519) | -0.003
27 | AMPD3 isoform 4 (UniProt Q01432) | -0.038
28 | ALDH2 (UniProt P05091) | -0.068
29 | AGL (UniProt P35573) | 0
30 | AGO4 (UniProt Q9HCK5) | -0.007
31 | ABHD16A (UniProt O95870) | 0.007
32 | ANKRD40 (UniProt Q6AI12) | 0.914 (active)
33 | AK4 (UniProt P27144) | -0.051
34 | ACADS (UniProt P16219) | -0.005
35 | AGTPBP1 (UniProt Q9UPW5) | 0.125

compound: O=C(CCCCCCC(=O)Nc1ccccc1)NO [vorinostat]; experiment: as above
In short: as §1

Row | Target | log2 fold change
36 | AIMP1 isoform 2 (UniProt Q12904) | -0.235 (active)
37 | AMDHD2 isoform 3 (UniProt Q9Y303) | 0.088
38 | ANXA11 (UniProt P50995) | -0.117
39 | ALDH5A1 isoform 2 (UniProt P51649) | 0.371 (active)
40 | ABHD11 (UniProt Q8NFV4) | 0.195
41 | AKAP11 (UniProt Q9UKA4) | -0.164
42 | ANP32A (UniProt P39687) | 0.08
43 | APAF1 (UniProt O14727) | -0.292 (active)
44 | AKR1B1 (UniProt P15121) | 0.24 (active)
45 | ANXA1 (UniProt P04083) | -0.255 (active)
46 | ANXA5 (UniProt P08758) | 0.056
47 | ALDH18A1 (UniProt P54886) | -0.401 (active)
48 | ABHD17B (UniProt Q5VST6) | 0.219
49 | ARHGAP6 (UniProt O43182) | -0.346 (active)
50 | ARHGEF1 (UniProt M0QZR4) | -0.392 (active)
51 | AFF1 isoform 2 (UniProt P51825) | -0.074
52 | AGPAT1 (UniProt Q99943) | -0.27 (active)
53 | ANKRD52 (UniProt Q8NB46) | -0.491 (active)

Row | Target | log2 fold change
54 | ACBD6 (UniProt Q9BR61) | -0.298 (active)
55 | ASPH (UniProt Q12797) | 0.131
56 | AKR1C2 (UniProt P52895) | 0.504 (active)
57 | AK2 (UniProt P54819) | 0.159
58 | ACTBL2 (UniProt Q562R1) | -0.154
59 | ABCF3 (UniProt Q9NUQ8) | -0.439 (active)
60 | ABL2 (UniProt P42684) | -0.274
61 | ABL1 isoform 2 (UniProt P00519) | -0.328 (active)
62 | AMPD3 isoform 4 (UniProt Q01432) | 0.256 (active)
63 | ALDH2 (UniProt P05091) | 0.627 (active)
64 | AGL (UniProt P35573) | -0.275 (active)
65 | AGO4 (UniProt Q9HCK5) | 0.09
66 | ABHD16A (UniProt O95870) | 0.906 (active)
67 | ANKRD40 (UniProt Q6AI12) | -0.217
68 | AK4 (UniProt P27144) | 0.037
69 | ACADS (UniProt P16219) | 0.217
70 | AGTPBP1 (UniProt Q9UPW5) | -0.033

Source: the supplement of paper PMC10849652
